Measured values reported in PubChem BioAssay AID1650 (Southern Research Specialized Biocontainment Screening …, 2009).
Measured potencies and affinities stand elsewhere. Values without a mark were called inactive. How the calls were made is not given here.

Assay: mammalian cell viability reduction – secondary assay, cytotoxicity control for West Nile virus antiviral project, dose response (AID 1650)
Conditions: Mammalian host cell viability, cytotoxicity counter-screen; series mostly up to 10 µM; viability: at the top concentration

Compound	viability
CC(C)n1cc(CN2CCCC(C(=O)Nc3cccc(-c4cc5ccccc5[nH]4)c3)C2)cn1 (centres undefined)	85.8%
CC(=O)OCC1O[C@@H](O[C@@H]2C[C@H]3C(C)(C)[C@H](OC(C)=O)CC[C@]3(C)[C@H]3CC[C@]45C[C@]4(CC[C@H]5[C@@H](C)C[C@@H](O)[C@H](O)C(C)(C)O)[C@@]32C)[C@H](O)[C@@H](O)[C@@H]1O (some centres undefined)	93.6%
CCOc1ccc(-c2cc(C(=O)NCCCN3CCN(CC)CC3)c3ccccc3n2)cc1	82%
CN1CCN(c2ccc(NC(=O)c3ccc(-c4cccc([N+](=O)[O-])c4)o3)cc2)CC1	75.1%
Cc1ccc2nc(N(CCCN(C)C)C(=O)CCc3ccccc3)sc2c1	78.6%
C=CCn1cc(C(=O)NCCOC)c(=O)c2cc(S(=O)(=O)N(CC)CC)ccc21	84.9%
COc1cc(CNC(C)(C)C)cc(Br)c1OCc1cccs1	88.1% [at 20 µM]
Cn1cc(CN2CCCC(C(=O)Nc3ccc(-c4cccc(F)c4)cc3)C2)cn1 (centres undefined)	86.8%
COc1ccc(C2c3c(ncn(CCN4CCOCC4)c3=N)Oc3ccc4ccccc4c32)cc1 (centres undefined)	84.2%
CN(C)CCCNC(=S)N1CCN(c2nc(-c3ccccc3)cs2)CC1	81.2%
CCOc1ccc(-c2cc(C(=O)NCCCN3CCCC3)c3ccccc3n2)cc1	85.1% [at 20 µM]
CN(C)CC(O)COc1ccc(C(C)(C)c2ccc(OCC(O)CN(C)C)cc2)cc1 (centres undefined)	89.6%
CCOC(=O)C1(Cc2ccccc2C(F)(F)F)CCN(C2CCN(C(C)C)CC2)CC1	72.2% [at 20 µM]
O=C(CSc1nc2ccccc2c(=O)n1-c1ccc(F)cc1F)Nc1ccc(N2CCOCC2)cc1	86% [at 20 µM]
